The entries come from a sample that favours hits as a whole.
Pf Dd2 inh – qHTS Primary assay for Inhibitors of Plasmodium falciparum Dd2 growth in vitro; Potency, µM (highest dose often 28.9 µM), hits mostly inhibitors; hit rate 4.3% among 120,000; P. falciparum Dd2 growth, SYBR Green, 72 h; active = well fitted inhibition curve with a large enough effect; note: nearly all actives have a fitted effect of over 65% in size
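Readout: SYBR Green fluorescence, 485 nm excitation, 535 nm emission, after ~16 h lysis at 37C. Before that, Dd2-infected red cells (2.5% hematocrit) grew 72 h with compound, 29 uM top final concentration.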
Numbers stand for hits; ! = not active in a repeat; [ ] = another dose, or the depositor's remark.

For CCOc1ccccc1C(=O)NCc1nnc2cc(-c3nc(CC)no3)ccn12 the results were Pf Dd2 inh inactive.
For O=C(CO)N1CCCC(N2CCN(c3cccc(C(F)(F)F)c3)CC2)C1 (centres undefined) the results were Pf Dd2 inh inactive.
C[C@]1(O)CCN(C(=O)Cc2ccc(-n3cnnn3)cc2)C[C@@H]1O was read as Pf Dd2 inh inactive.
For CC(C)CN1C(=O)c2ccccc2C(C(=O)Nc2nncs2)C12CCCC2 (centres undefined) the results were Pf Dd2 inh 13µM.
For O=C(Nc1ccc(F)cc1F)C1CCCN1S(=O)(=O)c1cccc2nsnc12 (centres undefined) the results were Pf Dd2 inh inactive.
For Cc1cc(-n2c(SCc3ccccc3F)nc3[nH]ncc3c2=O)ccc1Cl the results were Pf Dd2 inh inactive.
For COCCOc1ccc2c(n1)CCN(C(=O)Nc1ccc(C)c(C)c1)C2 the results were Pf Dd2 inh inactive.
Screening O=C(Nc1nc2n(n1)C(c1ccc(F)cc1)C=C(c1ccccc1)N2)c1cccc([N+](=O)[O-])c1 (centres undefined) returned Pf Dd2 inh 3.2µM.
For O=c1c2oc3ccccc3c2n(Cc2ccccc2F)c(=O)n1Cc1ccc2c(c1)OCO2 the results were Pf Dd2 inh inactive.
O=C(Cc1ccc(F)cc1)N1CCC(c2nn(-c3ccc(Cl)cc3)c(=O)[nH]2)CC1 was read as Pf Dd2 inh inactive.
`CCCNC(=O)C(NC(=O)c1cccc(OC)c1)C1CCN(C(=O)c2cccc(F)c2)CC1` (centres undefined) gave Pf Dd2 inh inactive.
For CCN1CCCC2(Cc3ccccc3CN(C(=O)CCCC(=O)O)C2)C1 (centres undefined) the results were Pf Dd2 inh inactive.
`COCC(=O)Nc1ccc(-c2noc([C@@H]3CCCN3CC(C)C)n2)cn1` gave Pf Dd2 inh 11µM.
Screening CN1CCN(C(=O)c2ccc(-c3ccc(N4CCSCC4)nc3)cc2)CC1 returned Pf Dd2 inh inactive.
O=C(O)COc1ccc(-c2nccc3c2C(=O)N(Cc2cccc(C(F)(F)F)c2)CC(CNC(=O)c2cccc(Cl)c2)O3)cc1 (centres undefined) was read as Pf Dd2 inh 10µM.
Screening O=C(NC1CCN(c2ccc(F)cc2)C1=O)c1ccccc1C(F)(F)F (centres undefined) returned Pf Dd2 inh inactive.
For O=C(NCCN1CCOCC1)c1ccc(-c2ccc(N3CCCCCC3)nc2)cc1 the results were Pf Dd2 inh inactive.
O=C1NC(=NC2CCCC2)C2(CCCN([S+](=O)([O-])c3cccc(C(F)(F)F)c3)C2)N1c1cc(F)cc(F)c1 (centres undefined) was read as Pf Dd2 inh 10µM!.
`CCOc1ccc(C(=O)Nc2c(C(=O)c3ccccc3)oc3ccccc23)cc1` gave Pf Dd2 inh inactive.
Screening CC(=O)N1CCN(C(=O)C2CCNCC2)C[C@@H]1C(=O)N[C@@H](CC1CCCCC1)C(N)=O returned Pf Dd2 inh inactive.
For NCCC[C@@H](N)C(=O)N1CCC2(CCC(=O)N(Cc3ccccc3)C2)CC1 the results were Pf Dd2 inh inactive.
`CN1c2cc(C(=O)NCc3ccc(Cl)cc3)ccc2C(=O)N2CCCCC21` (centres undefined) gave Pf Dd2 inh inactive.
c1ccc(Nc2cc3c(cn2)NCCN(Cc2ccsc2)C3)cc1 was read as Pf Dd2 inh inactive.
O=C(N[C@H]1CO[C@H]2[C@@H]1OC[C@@H]2Nc1nccc(-c2ccc(-c3ccccc3)cc2)n1)C1CC1 was read as Pf Dd2 inh inactive.
COC1CCCN(C(=O)c2cnc(Cc3c(Cl)cccc3Cl)[nH]c2=O)C1 (centres undefined) was read as Pf Dd2 inh inactive.
`O=C1[C@@H]2C[C@@H](CN2C(=O)c2ccno2)Oc2ccccc2N1CC1CC1` gave Pf Dd2 inh inactive.
For CC1=C(C(=O)OCc2ccccc2)C(c2cccc(Cl)c2Cl)CC(=O)N1 (centres undefined) the results were Pf Dd2 inh inactive.
Screening CC(C)NC(=O)N[C@H]1C[C@@H](c2nc(-c3ccncc3)no2)N(C)C1 returned Pf Dd2 inh inactive.
Screening Cc1ccc(C(=O)N2CCn3c(nnc3C3CCCNC3)C2)cc1 (centres undefined) returned Pf Dd2 inh inactive.
`CCOC(=O)c1ccc(NC(=O)CN2C(=O)C(C)(C)c3ccccc32)cc1` gave Pf Dd2 inh inactive.
Cc1ccccc1CN1C(=O)c2ccccc2S(=O)c2ccc(C(=O)N3CCOCC3)cc21 (centres undefined) was read as Pf Dd2 inh inactive.
For Cc1ccc(CN2C(=O)COC[C@H]2C(=O)N2CCN(c3ccccc3F)CC2)cc1 the results were Pf Dd2 inh inactive.
CN(Cc1ccc(F)cc1)C1CCc2ccccc21 (centres undefined) was read as Pf Dd2 inh inactive.
CN1CCc2c(sc(NC(=O)CSc3ccccc3)c2-c2nc3ccccc3s2)C1 was read as Pf Dd2 inh 11.2µM.
For Cc1nn(C)c(C)c1CCC(=O)N1CCc2[nH]cnc2C1C(=O)O (centres undefined) the results were Pf Dd2 inh inactive.
C[C@H](O)c1onc(-c2ccc(Cl)cc2)c1C(=O)NC1CCC1 was read as Pf Dd2 inh inactive.
COc1ccc(-c2cn3cccnc3n2)cc1NC(=O)c1ccccc1C(F)(F)F was read as Pf Dd2 inh inactive.
`O=C(c1ccc(CS(=O)(=O)c2c(Cl)cccc2Cl)o1)N1CCN(c2ccccc2)CC1` gave Pf Dd2 inh 11µM.
O=C(Cc1ccsc1)N1CC(Oc2ccccc2-c2nc(-c3ccccc3)no2)C1 was read as Pf Dd2 inh 13µM.
Screening COc1cc(-c2onc(C)c2C(=O)NCC2CCCO2)cc(OC)c1OC (centres undefined) returned Pf Dd2 inh inactive.
CCn1cc(-c2ccc(C)cc2)cc1C(=O)N1CCC(C)CC1 was read as Pf Dd2 inh inactive.
`COc1ccc(-c2nc(C3CC3)nc3c2CCN(CC2CC2)CC3)cc1` gave Pf Dd2 inh inactive.
`COc1ncc(-c2ccc3ncn(-c4ccc(F)cc4F)c(=O)c3n2)cn1` gave Pf Dd2 inh inactive.
Screening COc1cccc(NC(=O)Cn2c(C)cc3nc4n(c(=O)c32)CCCC4)c1 returned Pf Dd2 inh inactive.
For CN(C)S(=O)(=O)c1ccc(C(=O)NCCSc2c(-c3ccc(Cl)cc3)[nH]c3ccccc23)cc1 the results were Pf Dd2 inh 8.9µM.
Screening COC(=O)CNC(=O)c1nc(-c2ccc(Cl)cc2Cl)c2cnccn12 returned Pf Dd2 inh inactive.
`Cc1ccc(C)c(CN2C(=O)c3ccccc3Sc3ccc(C(=O)NCCCOC(C)C)cc32)c1` gave Pf Dd2 inh inactive.
`CC(C)c1cccc(-c2cc(NCc3ccccn3)nc3[nH]ccc23)n1` gave Pf Dd2 inh 8.9µM.
CN(C)c1ccc(CN2CCC3(CC2)C(=NC2CCCCC2)NC(=O)N3c2cccnc2)cc1 was read as Pf Dd2 inh inactive.
Screening C[S+](=O)([O-])N1CC2(Cc3ccccc31)CN([S+](=O)([O-])c1cccs1)C2 returned Pf Dd2 inh inactive.
`COCCn1cnnc1C(C)Nc1nc(-c2cccnc2)nc2c1CNC2` (centres undefined) gave Pf Dd2 inh inactive.
